Results as given in PubChem BioAssay (EPA / NIEHS).
Active and inactive are the calls of the source. The calls were made as follows: active = hit-call score of the fitted dose curve at least 0.9, where 1 is the maximum; inactive = score below 0.9.

Assays:
[1] = read-out: Thrombomodulin, THBD (gene 7056); assay: BSK_CASM3C_Thrombomodulin: BioMAP Diversity Plus: CASM3C Assay for Thrombomodulin Biomarker Activity (AID 2283051); conditions: primary human coronary artery smooth muscle cells; actives raise or lower the signal;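 also: thrombomodulin protein level measured by ELISA 24 h after dosing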
[2] = read-out: Tissue Factor, F3 (gene 2152); assay: BSK_CASM3C_TissueFactor: BioMAP Diversity Plus: CASM3C Assay for Tissue Factor Biomarker Activity (AID 2283052); conditions: primary human coronary artery smooth muscle cells; actives raise or lower the signal;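 also: cell surface tissue factor protein level read by ELISA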
[3] = read-out: Interferon-gamma inducible Protein 10 (IP10), CXCL10 (gene 3627); assay: BSK_hDFCGF_IP10: BioMAP Diversity Plus: hDFCGF Assay for Interferon-gamma inducible Protein 10 (IP10) Biomarker Activity (AID 2283053); conditions: primary human foreskin fibroblasts; actives raise or lower the signal
In short: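 Cells: human dermal foreskin fibroblasts. Exposure: 24 h post-dosing. Detection: IP-10 ELISA, with values expressed against DMSO controls and fitted in both directions.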

[4] = read-out: Urokinase-type plasminogen activator receptor (uPAR), PLAUR (gene 5329); assay: BSK_CASM3C_uPAR: BioMAP Diversity Plus: CASM3C Assay for Urokinase-type plasminogen activator receptor (uPAR) Biomarker Activity (AID 2283054); conditions: primary human coronary artery smooth muscle cells; actives raise or lower the signal;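 also: cell-surface uPAR protein level quantified by ELISA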
[5] = read-out: Vascular cell adhesion molecule 1 (VCAM1), VCAM1 (gene 7412); assay: BSK_CASM3C_VCAM1: BioMAP Diversity Plus: CASM3C Assay for Vascular cell adhesion molecule 1 (VCAM1) Biomarker Activity (AID 2283055); conditions: primary human coronary artery smooth muscle cells; actives raise or lower the signal;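 also: VCAM-1 protein level quantified by ELISA on the cells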
[6] = read-out: Epidermal growth factor receptor (EGFR), EGFR (gene 1956); assay: BSK_hDFCGF_EGFR: BioMAP Diversity Plus: hDFCGF Assay for Epidermal growth factor receptor (EGFR) Biomarker Activity (AID 2283057); conditions: primary human foreskin fibroblasts; actives raise or lower the signal
In short: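 Dosing human primary skin fibroblasts, then measuring surface EGFR by ELISA at 24 h, gives the endpoint; gains and losses relative to DMSO were fitted in both directions.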

[7] = read-out: Interleukin-8 (IL8), CXCL8 (gene 3576); assay: BSK_hDFCGF_IL8: BioMAP Diversity Plus: hDFCGF Assay for Interleukin-8 (IL8) Biomarker Activity (AID 2283058); conditions: primary human foreskin fibroblasts; actives raise or lower the signal
In short: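 Cells used are human skin primary fibroblasts. Chemical is added, cultures run 24 h, then IL-8 is quantified by ELISA, and gain or loss versus DMSO control is fitted in both directions.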

[8] = BSK_hDFCGF_Proliferation: Cell Proliferation Assessment in the BioMAP Diversity Plus: hDFCGF Assay (AID 2283059); conditions: primary human foreskin fibroblasts;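 also: curves fitted for both rise and fall of signal versus DMSO baseline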
In short: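 Sub-confluent human foreskin fibroblast cultures receive test chemical […]. Relative cell number is quantified by sulforhodamine B staining (0.1%, after 10% TCA fixation) at 560 nm, with bidirectional fitting referenced to DMSO.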

[9] = read-out: Macrophage colony-stimulating factor (MCSF), CSF1 (gene 1435); assay: BSK_hDFCGF_MCSF: BioMAP Diversity Plus: hDFCGF Assay for Macrophage colony-stimulating factor (MCSF) Biomarker Activity (AID 2283060); conditions: primary human foreskin fibroblasts; actives raise or lower the signal
In short: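 Primary human foreskin fibroblasts dosed with chemical; 24 h later, M-CSF quantified by ELISA; curves fitted in both directions vs DMSO negative control.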

[10] = BSK_hDFCGF_SRB: Viability Assessment in the BioMAP Diversity Plus: hDFCGF Assay (AID 2283061); conditions: primary human foreskin fibroblasts;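 also: cells exposed to compound for 24 h before the read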
In short: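 Readout is SRB absorbance at 560 nm, reflecting total protein in parallel cultures of human foreskin fibroblasts harvested 24 h after chemical dosing. Activity was fitted bidirectionally relative to DMSO.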

[11] = read-out: TIMP metallopeptidase inhibitor 1 (TIMP1), TIMP1 (gene 7076); assay: BSK_hDFCGF_TIMP1: BioMAP Diversity Plus: hDFCGF Assay for TIMP metallopeptidase inhibitor 1 (TIMP1) Biomarker Activity (AID 2283062); conditions: primary human foreskin fibroblasts; actives raise or lower the signal
In short: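 Human skin fibroblasts (primary), hDFCGF system; compound exposure 24 h; TIMP-1 by ELISA; bidirectional fit vs DMSO negative control; overt cytotoxicity by SRB in parallel wells.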

[12] = read-out: Monokine induced gamma interferon (MIG), CXCL9 (gene 4283); assay: BSK_hDFCGF_MIG: BioMAP Diversity Plus: hDFCGF Assay for Monokine induced gamma interferon (MIG) Biomarker Activity (AID 2283063); conditions: primary human foreskin fibroblasts; actives raise or lower the signal
In short: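 Chemicals were added to primary human foreskin fibroblast cultures, which were sampled 24 h later. MIG levels were then quantified by ELISA and responses fitted in both directions relative to DMSO.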

[13] = read-out: Matrix Metallopeptidase 1 (MMP1), MMP1 (gene 4312); assay: BSK_hDFCGF_MMP1: BioMAP Diversity Plus: hDFCGF Assay for Matrix Metallopeptidase 1 (MMP1) Biomarker Activity (AID 2283064); conditions: primary human foreskin fibroblasts; actives raise or lower the signal
In short: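 Human foreskin fibroblasts exposed to chemical for 24 h; MMP1 detected by ELISA, with DMSO as baseline for bidirectional fitting.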

[14] = read-out: Vascular cell adhesion molecule 1 (VCAM1), VCAM1 (gene 7412); assay: BSK_hDFCGF_VCAM1: BioMAP Diversity Plus: hDFCGF Assay for Vascular cell adhesion molecule 1 (VCAM1) Biomarker Activity (AID 2283065); conditions: primary human foreskin fibroblasts; actives raise or lower the signal
In short: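 Human foreskin fibroblast primary cells, chemical exposure 24 h; VCAM-1 by ELISA; bidirectional fit, DMSO = negative control/baseline.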

[15] = read-out: Plasminogen activator inhibitor-1 (PAI1), SERPINE1 (gene 5054); assay: BSK_hDFCGF_PAI1: BioMAP Diversity Plus: hDFCGF Assay for Plasminogen activator inhibitor-1 (PAI1) Biomarker Activity (AID 2283066); conditions: primary human foreskin fibroblasts; actives raise or lower the signal
In short: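 Fibroblasts from human foreskin were treated with test chemical. After 24 h, PAI-1 was measured by ELISA. Activity was fitted in both directions relative to DMSO.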

[16] = read-out: Intercellular Adhesion Molecule 1 (ICAM1), ICAM1 (gene 3383); assay: BSK_KF3CT_ICAM1: BioMAP Diversity Plus: KF3CT Assay for Intercellular Adhesion Molecule 1 (ICAM1) Biomarker Activity (AID 2283067); conditions: primary human keratinocytes with fibroblasts; actives raise or lower the signal
In short: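 ICAM-1 levels are measured by ELISA 24 h after dosing a primary human co-culture of keratinocytes and foreskin fibroblasts. Activity in either direction is fitted relative to DMSO vehicle.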

[17] = read-out: Interferon-gamma inducible Protein 10 (IP10), CXCL10 (gene 3627); assay: BSK_KF3CT_IP10: BioMAP Diversity Plus: KF3CT Assay for Interferon-gamma inducible Protein 10 (IP10) Biomarker Activity (AID 2283068); conditions: primary human keratinocytes with fibroblasts; actives raise or lower the signal
In short: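 ELISA read-out of IP-10 after 24 h chemical dosing of human skin primary co-culture (keratinocytes, foreskin fibroblasts). Gain or loss of signal relative to DMSO, bidirectional curve fit.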

[18] = BSK_KF3CT_SRB: Viability Assessment in the BioMAP Diversity Plus: KF3CT Assay (AID 2283069); conditions: primary human keratinocytes with fibroblasts;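 also: read 24 h after compound addition; fitted for both signal gain and loss against DMSO baseline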
In short: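 Overt cytotoxicity is assessed as total protein by sulforhodamine B staining in parallel human skin co-cultures at 24 h after dosing. DMSO serves as negative control and baseline.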

[19] = read-out: Interleukin-1 alpha (IL1a), IL1A (gene 3552); assay: BSK_KF3CT_IL1a: BioMAP Diversity Plus: KF3CT Assay for Interleukin-1 alpha (IL1a) Biomarker Activity (AID 2283070); conditions: primary human keratinocytes with fibroblasts; actives raise or lower the signal
In short: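 Readout is IL-1a level by ELISA, compared bidirectionally with DMSO as baseline. Cells: human keratinocytes co-cultured with foreskin fibroblasts, harvested 24 h post-dose.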

[20] = read-out: Collagen III, COL3A1 (gene 1281); assay: BSK_hDFCGF_CollagenIII: BioMAP Diversity Plus: hDFCGF Assay for Collagen III Biomarker Activity (AID 2283056); conditions: primary human foreskin fibroblasts; actives raise or lower the signal
In short: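 ELISA read-out of collagen III from human skin fibroblast cultures sampled 24 h post-dosing. Values were derived by bidirectional fitting relative to the DMSO vehicle control.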

O=C(OCCCCCCOC(=O)c1ccccc1)c1ccccc1
AC50 [1]: 15.9 µM (active)
outcome [2]: inactive
outcome [3]: inactive
outcome [4]: inactive
outcome [5]: inactive
outcome [6]: inactive
outcome [7]: inactive
outcome [8]: inactive
outcome [9]: inactive
outcome [10]: inactive
outcome [11]: inactive
outcome [12]: inactive
outcome [13]: inactive
outcome [14]: inactive
outcome [15]: inactive
outcome [16]: inactive
outcome [17]: inactive
outcome [18]: inactive
outcome [19]: inactive

CCCCOC(=O)CC(CC(=O)OCCCC)(OC(C)=O)C(=O)OCCCC
outcome [1]: inactive
outcome [2]: inactive
outcome [3]: inactive
outcome [4]: inactive
outcome [5]: inactive
outcome [20]: inactive
outcome [6]: inactive
outcome [7]: inactive
outcome [8]: inactive
outcome [9]: inactive
outcome [11]: inactive
outcome [12]: inactive
outcome [13]: inactive
outcome [14]: inactive
outcome [15]: inactive
outcome [16]: inactive
outcome [17]: inactive
outcome [18]: inactive
outcome [19]: inactive

Cc1oc2c(NC(=O)c3c(Cl)cccc3Cl)cccc2c1C(C)(C)O
AC50 [1]: 26.5 µM (active)
AC50 [2]: 29.4 µM (active)
outcome [3]: inactive
outcome [4]: inactive
outcome [5]: inactive
AC50 [20]: 20 µM (active)
AC50 [6]: 17.3 µM (active)
outcome [7]: inactive
AC50 [8]: 14.1 µM (active)
outcome [9]: inactive
AC50 [11]: 12.3 µM (active)
outcome [12]: inactive
AC50 [13]: 10.7 µM (active)
outcome [14]: inactive
AC50 [15]: 14.2 µM (active)
outcome [16]: inactive
outcome [17]: inactive
outcome [18]: inactive
outcome [19]: inactive

Oc1ccccc1
outcome [1]: inactive
outcome [2]: inactive
outcome [3]: inactive
outcome [4]: inactive
outcome [5]: inactive
outcome [20]: inactive
outcome [6]: inactive
outcome [7]: inactive
outcome [8]: inactive
outcome [9]: inactive
outcome [11]: inactive
outcome [12]: inactive
outcome [13]: inactive
outcome [14]: inactive
outcome [15]: inactive
outcome [16]: inactive
outcome [17]: inactive
outcome [18]: inactive

COc1cccc([C@H](O)C2CCN(CCc3ccc(F)cc3)CC2)c1OC
outcome [1]: inactive
outcome [2]: inactive
outcome [3]: inactive
outcome [4]: inactive
outcome [5]: inactive
outcome [20]: inactive
outcome [6]: inactive
outcome [7]: inactive
outcome [8]: inactive
outcome [9]: inactive
outcome [11]: inactive
outcome [12]: inactive
outcome [13]: inactive
outcome [14]: inactive
outcome [15]: inactive
outcome [16]: inactive
outcome [17]: inactive
outcome [18]: inactive

O=C=NCCCCCCN=C=O
outcome [1]: inactive
outcome [2]: inactive
outcome [3]: inactive
outcome [4]: inactive
outcome [5]: inactive
outcome [20]: inactive
outcome [6]: inactive
outcome [7]: inactive
outcome [8]: inactive
outcome [9]: inactive
outcome [11]: inactive
outcome [12]: inactive
outcome [13]: inactive
outcome [14]: inactive
outcome [15]: inactive
outcome [16]: inactive
outcome [17]: inactive
outcome [18]: inactive
